Assay results as given in PubChem BioAssay (NCI).
This is part of a sample that, as a whole, favours compounds with a hit. Of some 79,000 tested, about 15% had one in any assay. Active and inactive are the calls of the source. No stated cut-off is given here; in the data, active means growth inhibition above about 70%; inactive means the rest.

How the values were obtained:
[1] = NCI Yeast Anticancer Drug Screen. Data for the rad52 strain (AID 147);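 further: 0% = growth of vehicle-treated control cultures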; conditions: S. cerevisiae rad52 mutant growth inhibition, stronger effect = higher value
Method in brief: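 Growth of repair-deficient yeast cells was compared between compound-treated and vehicle-treated cultures to give percent inhibition.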

[2] = NCI Yeast Anticancer Drug Screen. Data for the wt1 strain (AID 149);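 further: 0% = growth of vehicle-treated wt1 cultures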; conditions: S. cerevisiae wt1 strain (SPY 50644) growth inhibition, stronger effect = higher value
Method in brief: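 Growth inhibition read against vehicle controls after compound exposure of the wt1 yeast strain.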

[3] = NCI Yeast Anticancer Drug Screen. Data for the rad50EPP+ strain (AID 151);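 further: 0% = growth of vehicle-treated control cultures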; conditions: S. cerevisiae rad50 mutant strain, stronger effect = higher value
Method in brief: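 Measured: growth inhibition of rad50EPP+ yeast. Reference: vehicle-treated controls. Screen uses strains with defined genetic alterations in DNA damage repair or cell cycle control.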

[4] = NCI Yeast Anticancer Drug Screen. Data for the mgt1 strain (AID 153); conditions: S. cerevisiae mgt1 mutant growth inhibition, stronger effect = higher value
Method in brief: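 Compounds were applied to mgt1 mutant yeast, and growth was then compared against vehicle-treated control cultures to give percent inhibition.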

[5] = NCI Yeast Anticancer Drug Screen. Data for the rad50 strain (AID 155);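 further: 0% = growth of vehicle-only cultures of the same strain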; conditions: S. cerevisiae rad50 strain growth inhibition, stronger effect = higher value
Method in brief: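 Readout: growth inhibition relative to vehicle-treated cultures. Compound exposure was carried out in a genetically defined yeast strain deficient in DNA damage repair.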

[6] = NCI Yeast Anticancer Drug Screen. Data for the mec2-1 strain (AID 157); conditions: S. cerevisiae mec2-1 strain, stronger effect = higher value
Method in brief: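 Compounds were applied to mec2-1 yeast cells. Their growth was then compared with that of vehicle-treated cultures to give growth inhibition.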

[7] = NCI Yeast Anticancer Drug Screen. Data for the rad14 strain (AID 159);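 further: 0% = growth of vehicle-treated control cultures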; conditions: S. cerevisiae rad14 strain growth inhibition, stronger effect = higher value
Method in brief: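 Growth inhibition vs vehicle controls; genetically altered yeast strain (DNA damage repair defect) treated with test compounds.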

[8] = NCI Yeast Anticancer Drug Screen. Data for the sgs1 mgt1 strain (AID 161);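 further: 0% = growth of cultures given vehicle only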; conditions: S. cerevisiae sgs1 mgt1 strain, stronger effect = higher value
Method in brief: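 This yeast growth screen uses a strain with defined DNA-repair lesions; compound-treated growth is compared with vehicle-treated growth.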

[9] = NCI Yeast Anticancer Drug Screen. Data for the CLN2oe strain (AID 163);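 further: 0% = growth of vehicle-only control cultures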; conditions: S. cerevisiae CLN2oe strain, stronger effect = higher value
Method in brief: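 Cells of an engineered yeast line with disturbed cell-cycle regulation are treated with compound. Inhibition of growth is then calculated relative to the vehicle-treated reference.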

[10] = NCI Yeast Anticancer Drug Screen. Data for the cln2 rad14 strain (AID 165);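 further: 0% = growth equal to vehicle treated cultures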; conditions: S. cerevisiae cln2 rad14 strain, stronger effect = higher value
Method in brief: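 Strain: cln2 rad14 yeast, altered in cell cycle control and DNA damage repair. Read-out: growth inhibition vs vehicle.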

[11] = NCI Yeast Anticancer Drug Screen. Data for the bub3 strain (AID 167); conditions: S. cerevisiae bub3 mutant strain, stronger effect = higher value
Method in brief: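 Readout: yeast growth inhibition, expressed relative to vehicle-only wells. The test organism is a mutant strain from a panel with lesions in DNA repair or checkpoint genes.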

[12] = NCI Yeast Anticancer Drug Screen. Data for the wt2 strain (AID 169);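 further: 0% = growth of vehicle-treated yeast cultures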; conditions: S. cerevisiae wt2 strain growth inhibition, stronger effect = higher value
Method in brief: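 Growth of compound-treated yeast is measured and expressed as inhibition relative to vehicle-only controls.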

[13] = NCI Yeast Anticancer Drug Screen. Data for the mlh1 strain (AID 171);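 further: 0% = growth of vehicle-treated control cultures of the same strain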; conditions: S. cerevisiae mlh1 strain growth inhibition, stronger effect = higher value
Method in brief: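 Test agents were incubated with yeast bearing a defined DNA damage repair or cell cycle control alteration; values are growth inhibition normalised to vehicle-treated cultures.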

[14] = NCI Yeast Anticancer Drug Screen. Data for the sgs1 strain (AID 173);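 further: 0% = growth of vehicle-only control cultures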; conditions: S. cerevisiae sgs1 mutant, stronger effect = higher value
Method in brief: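 Strain with an altered DNA repair or cell cycle pathway exposed to compound. Growth then measured. Value = inhibition versus vehicle control.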

[15] = NCI Yeast Anticancer Drug Screen. Data for the mlh1 rad18 strain (AID 175); conditions: S. cerevisiae mlh1 rad18 strain growth inhibition, stronger effect = higher value
Method in brief: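 A repair-deficient yeast strain is exposed to test compound, and growth is scored relative to vehicle-treated controls.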

[16] = at 5.0 µM (retest, dose inferred, filed as 0.5)
[17] = at 50.0 µM (retest, dose inferred, filed as 5.0)

Measured: growth inhibition

O=C(/C=C/c1cccc2ccccc12)c1ccc(Cl)cc1
active: [5]; [17] 98% | [5]; at 50.0 µM 83.5% | [6]; [17] 99% | [6]; at 50.0 µM 74.6% | [15]; [17] 99% | [15]; at 50.0 µM 80.4%
inactive: [1]; at 1.2 µM 7% | [1]; at 3.7 µM 7% | [1]; at 11.0 µM 7% | [1]; at 33.0 µM -4% | [1]; at 100.0 µM -13% | [2]; at 1.2 µM -30% | [2]; at 3.7 µM -19% | [2]; at 11.0 µM -28% | [2]; at 33.0 µM -34% | [2]; at 100.0 µM -45% | [3]; at 1.2 µM -3% | [3]; at 3.7 µM 4% | [3]; at 11.0 µM 9% | [3]; at 33.0 µM 0% | [3]; at 100.0 µM -12% | [4]; at 1.2 µM 13% | [4]; at 3.7 µM 11% | [4]; at 11.0 µM 7% | [4]; at 33.0 µM 8% | [4]; at 100.0 µM -5% | [5]; at 1.2 µM 24% | [5]; at 3.7 µM 27% | [5]; [16] 37% | [5]; at 11.0 µM 24% | [5]; at 33.0 µM 13% | [5]; at 100.0 µM 13% | [6]; at 1.2 µM 11% | [6]; at 3.7 µM 14% | [6]; [16] 67% | [6]; at 11.0 µM -2% | [6]; at 33.0 µM -6% | [6]; at 100.0 µM -12% | [7]; at 1.2 µM -28% | [7]; at 3.7 µM -23% | [7]; at 11.0 µM -30% | [7]; at 33.0 µM -38% | [7]; at 100.0 µM -35% | [8]; [16] -3% | [8]; [17] 42% | [9]; at 1.2 µM 5% | [9]; at 3.7 µM 4% | [9]; at 11.0 µM -27% | [9]; at 33.0 µM -35% | [9]; at 100.0 µM -43% | [10]; [16] 28% | [10]; [17] -7% | [11]; at 1.2 µM 6% | [11]; at 3.7 µM 11% | [11]; [16] 2% | [11]; at 11.0 µM 9% | [11]; at 33.0 µM 7% | [11]; [17] 17% | [11]; at 100.0 µM -6% | [12]; at 1.2 µM -25% | [12]; at 3.7 µM -19% | [12]; at 11.0 µM -28% | [12]; at 33.0 µM -33% | [12]; at 100.0 µM -33% | [13]; at 1.2 µM -33% | [13]; at 3.7 µM -24% | [13]; at 11.0 µM -34% | [13]; at 33.0 µM -46% | [13]; at 100.0 µM -49% | [14]; at 1.2 µM -21% | [14]; at 3.7 µM -22% | [14]; at 11.0 µM -27% | [14]; at 33.0 µM -34% | [14]; at 100.0 µM -48% | [15]; [16] 35%
